In PubChem BioAssay AID1159580 (chemical genetic matrix, 2015):
Several values for one entry are separate records, joined by “and”; a condition that tells them apart may be missing. Equal entries are not always repeated. In all, about 5,500 compounds went through this assay and about 2,000 (36%) were called active. Not shown: some 18% with an inconclusive outcome. No stated cut-off is given here; in the data, active means normalized growth mostly below about 0.91 (no sharp cut-off); inconclusive means no clear call, values can overlap the other calls; inactive means mostly above about 0.92. Some of the results follow.

Assay: chemical genetic growth profiling, strain panel (AID 1159580);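 further: tested at 20 µM; growth read once vehicle control cultures reached saturation at 30 °C; 1 = growth at the plate median or of vehicle wells; lower values mean less growth of the strain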
Conditions: S. cerevisiae deletion strains, growth OD

Measured: normalized growth

CN(C)CCOC(=O)C(c1ccccc1)C1(O)CCCC1 (stereo not drawn)
inactive: locus YAL013W, strain DEP1, active compounds read low 1.01 | locus YAL021C, strain ccr4, active compounds read low 0.987 | locus YAL026C, strain drs2, active compounds read low 1.03 | locus YAL030W, strain snc1, active compounds read low 0.99 | locus YBL061C, strain skt5, active compounds read low 0.995 | locus YBR009C, strain hhf1, active compounds read low 1 | locus YBR021W, strain FUR4, active compounds read low 0.991 | locus YBR023C, strain chs3, active compounds read low 1 | locus YBR171W, strain sec66, active compounds read low 0.97 | locus YBR229C, strain ROT2, active compounds read low 0.998 | locus YBR231C, strain swc5, active compounds read low 0.972 | locus YBR279W, strain paf1, active compounds read low 0.992 | locus YCL011C, strain gbp2, active compounds read low 1.01 | locus YCL016C, strain dcc1, active compounds read low 1.03 | locus YCL029C, strain bik1, active compounds read low 1.02 | locus YCL061C, strain MRC1, active compounds read low 0.993 | locus YCL069W, strain vba3, active compounds read low 0.991 | locus YCR088W, strain abp1, active compounds read low 0.981 | locus YDL005C, strain med2, active compounds read low 0.991 | locus YDL035C, strain GPR1, active compounds read low 1.01 | locus YDL040C, strain nat1, active compounds read low 0.974 | locus YDL074C, strain BRE1, active compounds read low 1.02 | locus YDL101C, strain DUN1, active compounds read low 0.998 | locus YDL185W, strain tfp1, active compounds read low 1.01 | locus YDL192W, strain arf1, active compounds read low 1.02 | locus YDR001C, strain nth1, active compounds read low 0.963 | locus YDR069C, strain doa4, active compounds read low 0.99 | locus YDR101C, strain arx1, active compounds read low 1 | locus YDR137W, strain rgp1, active compounds read low 1.04 | locus YDR150W, strain NUM1, active compounds read low 0.998 | locus YDR159W, strain sac3, active compounds read low 1.01 | locus YDR162C, strain NBP2, active compounds read low 1.01 | locus YDR195W, strain ref2 0.925 | locus YDR297W, strain sur2, active compounds read low 0.981 | locus YDR318W, strain mcm21, active compounds read low 1.01 | locus YDR334W, strain swr1, active compounds read low 0.984 | locus YDR335W, strain msn5, active compounds read low 0.985 | locus YDR388W, active compounds read low 1.01 | locus YDR392W, strain spt3, active compounds read low 1.08 | locus YDR502C, strain sam2, active compounds read low 1.02 | locus YEL003W, strain gim4, active compounds read low 0.978 | locus YEL037C, strain rad23, active compounds read low 0.984 | locus YEL061C, strain CIN8 (second series), active compounds read low 0.984 | locus YEL061C, strain CIN8, active compounds read low 1 | locus YER015W, strain faa2, active compounds read low 0.999 | locus YER016W, strain bim1, active compounds read low 1.01 | locus YER110C, active compounds read low 1.02 | locus YER111C, strain swi4, active compounds read low 0.971 | locus YER155C, strain BEM2 (second series), active compounds read low 1 | locus YER155C, strain BEM2, active compounds read low 0.996 | locus YER167W, strain BCK2, active compounds read low 1 | locus YFR010W, strain ubp6, active compounds read low 0.962 | locus YGL078C, strain dbp3, active compounds read low 1.01 | locus YGL086W, strain mad1, active compounds read low 1.02 | locus YGL167C, strain pmr1, active compounds read low 0.974 | locus YGL173C, strain kem1, active compounds read low 0.989 | locus YGL227W, strain vid30, active compounds read low 0.988 | locus YGL240W, strain doc1, active compounds read low 0.963 | locus YGL248W, strain PDE1, active compounds read low 1.01 | locus YGL253W, strain hxk2, active compounds read low 1 | locus YGR135W, strain pre9, active compounds read low 1.03 | locus YGR252W, strain gcn5, active compounds read low 0.964 | locus YHR013C, strain ard1, active compounds read low 1.02 | locus YHR027C, strain rpn1, active compounds read low 1.01 | locus YHR030C, strain SLT2, active compounds read low 1 and 0.988 | locus YHR079C, strain IRE1 (second series), active compounds read low 1.01 | locus YHR079C, strain IRE1, active compounds read low 1 | locus YHR094C, strain hxt1, active compounds read low 1.02 | locus YHR129C, strain ARP1, active compounds read low 1 | locus YHR142W, strain chs7, active compounds read low 0.985 | locus YHR200W, strain rpn10, active compounds read low 1.02 | locus YIL066C, strain RNR3, active compounds read low 1.01 | locus YIL073C, strain SPO22, active compounds read low 1.02 | locus YIL125W, strain kgd1, active compounds read low 1.01 | locus YIR030C, strain dcg1, active compounds read low 1.03 | locus YJL092W, strain hpr5, active compounds read low 0.981 | locus YJL095W, strain BCK1 (second series), active compounds read low 0.996 | locus YJL095W, strain BCK1, active compounds read low 1.02 and 0.991 | locus YJL115W, strain asf1, active compounds read low 0.97 | locus YJL129C, strain trk1, active compounds read low 0.96 | locus YJL134W, strain LCB3, active compounds read low 1 | locus YJL154C, strain vps35, active compounds read low 0.972 | locus YJL164C, strain tpk1, active compounds read low 1.01 | locus YJL166W, strain qcr8, active compounds read low 0.978 | locus YJL168C, strain set2, active compounds read low 1.01 | locus YJL187C, strain SWE1 (second series), active compounds read low 1.02 | locus YJR043C, strain POL32, active compounds read low 1.01 | locus YJR066W, strain TOR1, active compounds read low 0.995
